This is part of a sample that, as a whole, favours compounds with a hit. Of some 83,000 tested, about 20% had one in any assay.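 Compound tested at a single concentration for 48 hours in 96-well plates; a percent growth value below 10 was scored as active.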 A number with no mark means an inactive call. Active and inactive are the calls of the source.
Assays:
Assay in all cases: NCI-60 one-dose screen, 48 h (100 = growth as untreated, 0 = no growth, -100 = all killed)
Conditions in all cases: 10 µM unless noted
NCI-H23 lung = test system: NCI-H23 lung
NCI-H226 lung = test system: NCI-H226 lung
NCI-H322M lung = test system: NCI-H322M lung
HOP-62 NSCLC = test system: HOP-62 NSCLC
NCI-H460 lung = test system: NCI-H460 lung
HOP-92 NSCLC = test system: HOP-92 NSCLC
NCI-H522 lung = test system: NCI-H522 lung
A549/ATCC NSCLC = test system: A549/ATCC NSCLC
786-0 renal = test system: 786-0 renal
COLO 205 colon = test system: COLO 205 colon

SMILES	growth (NCI-H23 lung)	growth (NCI-H226 lung)	growth (NCI-H322M lung)	growth (HOP-62 NSCLC)	growth (NCI-H460 lung)	growth (HOP-92 NSCLC)	growth (NCI-H522 lung)	growth (A549/ATCC NSCLC)	growth (786-0 renal)	growth (COLO 205 colon)
CCN(CC)c1ccc2cc(C(Nc3ccc(C)cc3)c3nnnn3C(C)(C)C)c(=O)oc2c1 (centres undefined)	95.1%	85%	103%	103%	91.9%	81%	82.8%	85.4%	96%	110%
O=[N+]([O-])c1cc(CCl)ccc1OCCBr	102%	94.8%	104%	105%	101%	98.6%	96.1%	104%	103%	107%
C#CCNC(=O)CC[C@]1(C)[C@H]2CC[C@@H]3[C@@H]([C@@](C)(O)CCC=C(C)C)CC[C@@]3(C)[C@]2(C)CC[C@H]1C(=C)C	16.3% [100 µM]	51.5% [100 µM]	75.7% [100 µM]	51.5% [100 µM]	33.7% [100 µM]	-25.5% [100 µM] (active)	-73.1% [100 µM] (active)	37.7% [100 µM]	-67.9% [100 µM] (active)	42.7% [100 µM]
Cn1cc(-c2nnc(-c3ccccc3)s2)c2cc(Br)cnc21	85%	64%	88.2%	74.3%	95.4%	42.3%	89.5%	83.1%	99.6%	104%
COC(=O)[C@H](CC(C)C)NC(=O)NC(=O)NC(=O)CI	73.5%	98.5%	98.2%	92.8%	85.9%	-60.6% (active)	-79.2% (active)	98.2%	-73.5% (active)	-31.4% (active)
COc1cc(-c2nc(SCCC(C)C)nc(Nc3ccccc3)c2C#N)cc(OC)c1OC	97.1%	101%	103%	114%	101%	86.8%	80.6%	91.5%	91.7%	99.1%
CCCn1ccnc1C(O)c1ccc(OCc2ccccc2)c(OC)c1 (centres undefined)	90.7%	97.4%	90.1%	87.5%	103%	68.1%	66.1%	97.7%	96.6%	93.2%
CCn1cc(-c2cc(-c3ccc(Cl)cc3)nc(N)n2)c(-c2ccc(Br)cc2)n1	79.4%	86.1%	92.6%	74.7%	95.4%	74.2%	48.7%	64.7%	89.4%	85.7%
Cn1cc(-c2noc(-c3cn(C)c4ncc(F)cc34)n2)c2ccccc21	75.1%	76.7%	41.3%	36.3%	22.9%	62%	66.2%	37.9%	33.6%	66.7%
COc1ccc(-c2nc3ccccn3c2/C=C/C(=O)c2cc(OC)c(OC)c(OC)c2)cc1OC	16.3%	23.3%	51.3%	28.5%	0.623% (active)	-22.5% (active)	-5.63% (active)	20.7%	24.7%	17.9%
CC1(C)[C@@H](NOCCCN)CC[C@]2(C)[C@H]3C(=O)C=C4[C@@H]5C[C@](C)(C(=O)O)CC[C@]5(C)CC[C@@]4(C)[C@]3(C)CC[C@@H]12	-39.4% [100 µM] (active)	-44.8% [100 µM] (active)	-94.4% [100 µM] (active)	-84.4% [100 µM] (active)	-67.2% [100 µM] (active)	-71.8% [100 µM] (active)	-57.7% [100 µM] (active)	-27.4% [100 µM] (active)	-78.6% [100 µM] (active)	-68.2% [100 µM] (active)
COc1cc(C)cc2oc3oc(=O)c(C(=O)c4cc5cc(Br)ccc5o4)cc3c(=O)c12	107%	96.7%	97.3%	104%	107%	102%	101%	102%	110%	125%
COc1ccc2c(c1)C(C)Cc1c(ncnc1-n1cnc3ccccc31)N2C (centres undefined)	32.3%	41.5%	54.9%	24.1%	11.8%	45.1%	-18.9% (active)	21.4%	29%	-28.7% (active)
Cc1ccc(C2=C/C(=C/c3ccc(Br)cc3)C(=O)N2CCc2ccc(S(N)(=O)=O)cc2)cc1	100%	97%	90.6%	96.1%	100%	89.9%	89%	96%	97.1%	115%
Cc1ccc(-c2cc(-c3ccc(C)cc3)nc(NCCNc3ccnc4cc(Cl)ccc34)n2)cc1	-12% (active)	-59.2% (active)	14.9%	-7.66% (active)	-68.8% (active)	-33.9% (active)	-63.6% (active)	-56.5% (active)	-91.4% (active)	-85.8% (active)
COc1cc2c(cc1OC(C)=O)C(=O)CCCC2	93.6%	98.1%	89.9%	75.4%	105%	79%	78%	85.8%	86.9%	135%
NC(=O)c1cccc(-c2ccc(S(=O)(=O)Nc3ccc4c(c3)N(C(=O)C3CC3)CCC4)cc2)c1	48%	63.7%	70%	38.4%	17.1%	33.7%		50.8%	100%	43.6%
CCN(CC)c1ccc2cc(NC(=O)OCCNC(=O)CCNC(=O)[C@H](CC(C)C)NC(=O)C(C)(C)NC(=O)C(C)(C)NC(=O)[C@H](CC(C)C)NC(=O)CCNC(=O)C(C)(C)NC(=O)[C@H](CC(C)C)NC(=O)CCNC(=O)[C@@](C)(CC)NC(=O)[C@H](C)NC(=O)CCNC(=O)C(C)(C)NC(=O)[C@H](C)NC(=O)[C@@H]3CCCN3C(=O)[C@@](C)(CC)NC(=O)[C@H](Cc3ccccc3)NC(=O)C3CCCN3C(=O)C(C)(C)NC(=O)C3CCCN3C(=O)C(C)(C)NC(C)=O)c(=O)oc2c1 (some centres undefined)	-85.9% (active)	-65.9% (active)	-80.3% (active)	-86.7% (active)	-76.9% (active)	-95.8% (active)		-76% (active)	-94.8% (active)	-81.1% (active)
COCCCNc1nc(NC(=O)c2cc(OC)cc(OC)c2)cc(-c2cccnc2)n1	98.6%	96.5%	92.8%	91.3%	95.2%	52.6%		91.2%	83.3%	109%
Cc1ccc2c(c1)/C(=N\N=C/c1cn(C(C)C)c3ccccc13)C(=O)N2	61.7%	56.1%	61.1%	49%	40.5%	71.8%		60.8%	93%	-29.8% (active)
C#C[C@]1(O)CC[C@H]2[C@@H]3CC=C4c5nc(N)sc5CC[C@]4(C)[C@H]3CC[C@@]21C	78%	83.8%	79.7%	62.5%	86.9%	62.2%		65.9%	-0.771% (active)	80.5%
O=C(N[C@@H]1CCCc2ccccc21)[C@H](CCC(=O)N1CCN(C2CCCCC2)CC1)N1C(=O)[C@@H](N2C(=O)OC[C@@H]2c2ccccc2)[C@H]1/C=C/c1ccccc1	57.7%	64.4%	34.6%	61.3%	29.4%	2.75% (active)		28%	42.1%	34.4%

Source: PubChem BioAssay (NCI)
